Test [1] can be described thus: Quantitative highthroughput screen to assess conditional lethalithy of NOMO1 cells grown in RPMI1640 with untreated serum (RPMI+s) (AID 1963876). Also: nearly all actives have a fitted effect of over 35% in size.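 As to viability: 100% = DMSO wells and 0% = empty wells without cells.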 In outline: (§1)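 Each medium arm—HPLM with 10% dialyzed FBS, or RPMI1640 with 5 mM glucose and 10% untreated or dialyzed FBS—was screened against an 11-point, 3-fold compound titration for 48 h at 37 °C, with CellTiter-Glo luminescence as endpoint.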

Test [2] in a line: Quantitative highthroughput screen to assess conditional lethalithy of NOMO1 cells grown in RPMI1640 with dialyzed fetal bovine serum (RPMI+ds) (AID 1963877). Also: nearly all actives have a fitted effect of over 30% in size.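 As to viability: series mostly up to about 46 µM; 100% = DMSO control wells and 0% = empty wells.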 In outline: as §1
Test [3] is described as follows: Quantitative highthroughput screen to assess conditional lethalithy of NOMO1 cells grown in Human Plasma-Like Medium with dialyzed fetal bovine serum (HPLM+ds) (AID 1963878). Also: nearly all actives have a fitted effect of over 35% in size.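 As to viability: 100% = DMSO wells and 0% = empty wells on each plate.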 In outline: as §1
A short description of test [4]: Quantitative highthroughput screen to assess conditional lethalithy of P12 Ichikawa cells grown in Human Plasma-Like Medium with dialyzed fetal bovine serum (HPLM+ds) (AID 1963879). Also: nearly all actives have a fitted effect of over 35% in size. As to viability: series mostly up to about 46 µM. The note with it: Potency: viability. In outline: as §1
Test [5] is described as follows: Quantitative highthroughput screen to assess conditional lethalithy of P12 Ichikawa cells grown in RPMI1640 with dialyzed fetal bovine serum (RPMI+ds) (AID 1963880). Also: nearly all actives have a fitted effect of over 35% in size.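 As to viability: 100% = DMSO wells and 0% = empty wells on each plate.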 The note with it: Potency: P12-Ichikawa viability. The procedure, abridged: as §1
Test [6] is described as follows: Quantitative highthroughput screen to assess conditional lethalithy of P12 Ichikawa cells grown in RPMI1640 with untreated serum (RPMI+s) (AID 1963881). Also: nearly all actives have a fitted effect of over 35% in size.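 As to viability: series mostly up to about 46 µM; 100% = DMSO wells and 0% = empty wells without cells.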 The note with it: Potency: viability. In outline:
as §1

Test [7] is described as follows: Quantitative highthroughput screen to assess conditional lethalithy of SEM cells grown in Human Plasma-Like Medium with dialyzed fetal bovine serum (HPLM+ds) (AID 1963882). Also: nearly all actives have a fitted effect of over 35% in size. As to viability: series mostly up to about 46 µM. In outline:
as §1

Test [8] can be described thus: Quantitative highthroughput screen to assess conditional lethalithy of SEM cells grown in RPMI1640 with unreated serum (RPMI+s) (AID 1963883). Also: nearly all actives have a fitted effect of over 35% in size.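 As to viability: 100% = DMSO wells and 0% = empty wells without cells.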 In outline:
as §1

Test [9] is described as follows: Quantitative highthroughput screen to assess conditional lethalithy of SEM cells grown in RPMI1640 with dialyzed fetal bovine serum (RPMI+ds) (AID 1963884). Also: nearly all actives have a fitted effect of over 35% in size.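 As to viability: series mostly up to about 46 µM; 100% = DMSO control wells and 0% = empty wells without cells.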 The procedure, abridged: as §1
Test [10] in a line: Cellular viability qHTS for adrenocortical cancer (ACC) cell line SW-13 (AID 1963989). Also: nearly all actives have a fitted effect of over 65% in size.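 As to activity (max response): cells grown in serum-free medium with ITS supplement; % is scaled to controls: 0 for no effect and ±100 for the full control effect.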 The note with it: SW-13 ACC cells viability, CellTiter-Glo, 48 h; activity (max response): hits give low values. In outline: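 Viability was read as CellTiter-Glo luminescence after 48 h compound treatment (up to 46 uM final) of SW-13 cells grown serum-free; titration curves were fit with a four-parameter logistic model to give IC50 and efficacy.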
(qHTS replaces the single test concentration by a dilution series.)

Test [11] can be described thus: Cellular viability qHTS for adrenocortical cancer (ACC) cell line NCI-H295R (AID 1963990). Also: nearly all actives have a fitted effect of over 60% in size. In outline:
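CellTiter-Glo ATP luminescence, read 48 h after compound addition, measured viability of NCI-H295R adrenocortical cells grown serum-free with ITS. Final concentrations spanned up to 46 uM. Data normalized to DMSO and doxorubicin, fitted for IC50 and maximal response.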

Each structure is given as a SMILES string. “And” between values parts separate entries of the source, which are not always exact repeats. Equal entries are not always repeated. Results filed as inconclusive are left out. Unmarked numbers belong to inactive results. The source made the active and inactive calls. Calls follow the shape of the dose curve; as a rule, active = well fitted curve in the direction sought with a large enough effect; inconclusive = small, poorly fitted or top-dose-only effect, or another doubt; inactive = no such curve, though single readings can be large; an effect the other way counts as inactive or inconclusive.
Potency is read from the fitted curve at half-maximal effect.

As to `CC(C)(C)COc1ccc(-n2cc(C(=O)O)cn2)cc1C#N`, the Potency entry in [1], in [2], in [3], in test [4], in test [5] and in [6] was “inactive” each time. Moreover, the Potency entry in test [7], in test [8], in test [9] and in test [11] was “inactive” in each case. In addition, the activity (max response) in [10] was 0.955%.

In the case of `Cn1cc(-c2ccc3nnc(Sc4ccc5ncccc5c4)n3n2)cn1`, the Potency entry in [1], in [2], in test [3], in [4], in test [5] and in test [6] was “inactive” in each case. Also, the Potency entry in [7], in [8], in [9] and in test [11] was “inactive” each time. For the same compound, the activity (max response) in test [10] was -4.92%.

On to `C[C@@]12O[C@@H](C[C@]1(O)CO)n1c3ccccc3c3c4c(c5c6ccccc6n2c5c31)CNC4=O`, for which the Potency in test [1] is 1320 nM (active); in test [2], 1320 nM (active); in test [3] it was 833 nM (active); in test [4], 935 nM (active); in test [5], 833 nM (active); in test [6] it was 662 nM (active). The Potency in test [7] is 166 nM (active); in test [8] it was 46.9 nM (active); in [9], 105 nM (active); in test [10] it was 2820 nM (active); in test [11], 3980 nM (active).

As for `Cc1csc(NC(=O)c2sc3nc4c(c(C(F)(F)F)c3c2N)CCC4)n1`, the Potency result in test [1], in [2], in test [3], in test [4], in test [5] and in test [6] was “inactive” throughout. Besides, the Potency result in test [7], in test [8] and in test [11] was “inactive” throughout. The activity (max response) in test [10] is -2.72%.

Turning to `COC(=O)N1CCN(Cc2cccc(NC(=O)Nc3ccc(C)nc3)c2F)CC1`, the Potency entry in test [1], in test [2], in [3], in test [4], in [5] and in test [6] was “inactive” each time. Besides, the Potency entry in [7], in test [8], in test [9] and in test [11] was “inactive” throughout. The activity (max response) in [10] is -16.4%.

In the case of `COCCCOc1ccnc(CS(=O)c2nc3ccccc3[nH]2)c1C` (stereo unspecified), the Potency result in [1], in test [2], in test [3], in [4], in test [5] and in test [6] was “inactive” each time. In addition, the Potency entry in test [7], in [8], in test [9] and in [11] was “inactive” each time. Also, the activity (max response) in [10] was 10.6% and -5.29%.

On to `COc1cc(C=CC(=O)CC(=O)C=Cc2ccc(O)c(OC)c2)ccc1O`, for which the Potency in test [1] is 38200 nM (active); in test [2], 42900 nM (active); in test [3] it was 24100 nM (active); in [4] it was 21500 nM (active); in test [5] it was 34000 nM (active); in test [6], 34000 nM (active). Moreover, the figures for the Potency in test [7] and in test [9] were 19100 nM (active) and 21500 nM (active), respectively.

As for `O=c1ccn([C@@H]2O[C@H](CO)[C@H](O)[C@@H]2F)c(=O)[nH]1`, the Potency entry in [1], in test [2], in test [3], in [4], in test [5] and in test [6] was “inactive” throughout. In addition, the Potency result in [7], in [8], in test [9] and in test [11] was “inactive” each time. Further, in [10], the activity (max response) is -7.29%.

With `C=C1c2cccc(O)c2C(O)=C2C(=O)[C@@]3(O)C(O)=C(C(N)=O)C(=O)[C@@H](N(C)C)[C@@H]3[C@@H](O)[C@H]12`, the Potency entry in [1], in test [2], in [3], in [4], in [5] and in test [6] was “inactive” in each case. The Potency entry in test [7], in test [8], in test [9] and in test [11] was “inactive” each time. Further, the activity (max response) in [10] is -8.37%.

For `O=C(NC1CCOCC1)c1ccc(-c2cc(-c3cn[nH]c3-c3ccccn3)ccn2)cc1`, the Potency result in test [1], in [2], in test [3], in test [4], in test [5] and in test [6] was “inactive” in each case. Also, the Potency result in test [7], in test [8] and in test [9] was “inactive” throughout. In addition, the activity (max response) in test [10] is 6.28%.

In the case of `CC1(C)CCC[C@@]2(C)[C@@H]1CC[C@@]1(C)OC(=O)C[C@H]21`, the Potency entry in test [1], in test [2], in test [3], in test [4], in test [5] and in test [6] was “inactive” throughout. The Potency result in test [7] and in test [9] was “inactive” each time.

Turning to `CC#CCn1c(N2CCC[C@@H](N)C2)nc2c1c(=O)n(Cc1nc(C)c3ccccc3n1)c(=O)n2C`, the Potency entry in [1], in [2], in test [3], in test [4], in test [5] and in test [6] was “inactive” throughout. Besides, the Potency result in test [7], in test [8], in [9] and in [11] was “inactive” throughout. Further, in [10], the activity (max response) was 0.332%.

Consider `NC(=O)c1ccc(I)c([N+](=O)[O-])c1`, for which the Potency result in test [1], in [2], in [3], in [4], in [5] and in test [6] was “inactive” each time. The Potency entry in [7], in test [8], in test [9] and in test [11] was “inactive” each time. For the same compound, in test [10], the activity (max response) is 11.3%.

Regarding `Cn1cc(-c2ccc3ncc(Cc4ccc5ncccc5c4)n3n2)cn1`, the Potency result in [1], in test [2], in test [3], in [4], in [5] and in [6] was “inactive” in each case. Also, in test [11], the Potency entry is “inactive”. The Potency in [7] was 8330 nM (active); in [8], 9350 nM (active); in test [9] it was 10500 nM (active).

In the case of `CCOC(=O)C1=C(C)NC(=S)NC1c1cccc(O)c1` (stereo unspecified), the Potency in [1] is 148 nM (active); in test [2] it was 264 nM (active); in [3], 235 nM (active); in [4] it was 187 nM (active); in test [5], 296 nM (active); in test [6] it was 148 nM (active). Also, the Potency was 74.3 nM (active) in [7], 132 nM (active) in test [8] and 166 nM (active) in test [9]. The Potency result in test [11] was “inactive”.

Regarding `CCC1=C(C)CN(C(=O)NCCc2ccc(S(=O)(=O)NC(=O)NC3CCC(C)CC3)cc2)C1=O` (stereo unspecified), the Potency entry in test [1], in [2], in test [3], in test [4], in test [5] and in test [6] was “inactive” throughout. For the same compound, the Potency entry in test [7], in [8], in [9] and in [11] was “inactive” throughout. Also, the activity (max response) in [10] was -7.59%.

`Cc1cc(O)c2c(c1)C(=O)c1cc(O)cc(O)c1C2=O`: the Potency entry in test [1], in [2], in test [3], in test [4], in test [5] and in test [6] was “inactive” throughout. The Potency result in [7], in [8], in [9] and in test [11] was “inactive” throughout.

Source of the values: PubChem BioAssay (NCATS).
